The whole screen tested about 200,000 compounds, of which about 18,000 (9%) were called active. Shown is part of a subset that was picked to be rich in actives. Unmarked numbers belong to inactive results. No stated cut-off is given here; in the data, active means inhibition above about 50%; inactive means the rest.
Assay: antileishmanial activity against promastigotes – primary screen (AID 1063);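 further: promastigotes grown with compound for 44 hours at 28 °C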
Details: Leishmania major promastigotes, resazurin fluorescence viability; at 10 µM; hits give high values
In the case of CCCCC(C(=O)OCC(=O)c1ccc(OC)cc1)N1C(=O)c2ccccc2C1=O (centres undefined), the inhibition is reported as -3.44%.
CCOC(=O)/C(=N\Nc1ccccc1[N+](=O)[O-])c1csc(Nc2ccccc2)n1 gave an inhibition of 15.4%.
For O=C(Nc1ccc(CSc2ccccc2)cc1)c1ccc(CN2CCOCC2)cc1, the inhibition was 95.2% (active).
In the case of CCN(CC)c1ccc(/C=N/Nc2nc(C)cc(C)n2)c(O)c1, the inhibition is reported as 99.8% (active).
Work on CCOC(=O)N1CCN(C(=S)Nc2ccc(C)cc2C)CC1 yielded an inhibition of -7.01%.
In the case of CC(NC(=O)c1cc(-c2ccccc2)on1)c1ccccc1 (centres undefined), the inhibition is reported as -7.18%.
NC(N)=Nc1nc2ccc(Br)cc2c(=O)[nH]1 gave an inhibition of 16.6%.
Work on Cc1ccc(NC(=O)c2ccccn2)cc1S(=O)(=O)N1CCOCC1 yielded an inhibition of -1.09%.
In the case of CCc1ccc(-c2nn(-c3ccccc3)cc2CSC(=N)N)cc1, the inhibition is reported as 100% (active).
In the case of Cc1ccnc(NC(=O)CCC(=O)N(CC(=O)NCc2ccccc2)Cc2ccco2)c1, the inhibition is reported as -5.25%.
For O=C(Cc1c[nH]c2ccccc12)OCCOC(=O)Cc1c[nH]c2ccccc12, the inhibition was 94.7% (active).
COC(=O)c1c(C(=O)OC)c(-c2cccc(C)c2)n2c1CS(=O)C2 (centres undefined) gave an inhibition of -12.1%.
With COc1ccc(CN2CCC(c3nc4ccc(Cl)cc4[nH]3)CC2)cc1 the inhibition was 95.6% (active).
In the case of Cc1cccc2cc(CN(C(=O)c3cccs3)c3ccccc3)c(=O)[nH]c12, the inhibition is reported as -3.04%.
Molecule Cc1cccc(NC(=O)Nc2nnc(-c3ccccc3)o2)c1 has an inhibition of 15.9%.
O=C(c1ccc(S(=O)(=O)N2CCOCC2)cc1)N1CCN(c2ccccc2)CC1 showed an inhibition of -2.9%.
For O=C1NC2(CCCCCC2)C(=O)N1CCS(=O)(=O)Oc1ccccc1, the inhibition was -10.5%.
Cc1ccc(CNC(=O)c2cccnc2Cl)cc1 gave an inhibition of 0.71%.
O=C1NC(=O)C2C1C(c1ccc([N+](=O)[O-])cc1)=NN2Cc1ccccc1 (centres undefined) showed an inhibition of -2.02%.
For C=CCNc1nnc(SCC(=O)N2CCCCC2)c2ccccc12, the inhibition was 54.3% (active).
For Cc1cc(C)n2nc(SCC(=O)NC(=O)NCc3ccco3)nc2n1, the inhibition was -4.34%.
In the case of Cn1c(C(=O)NCCCN2CCCCC2)cc2sccc21, the inhibition is reported as 74.1% (active).
In the case of CCN(CC)CCNC(=O)c1sc2ncn(CC(=O)Nc3ccc(C)c(Cl)c3)c(=O)c2c1C, the inhibition is reported as 87.1% (active).
Work on CCC(=O)Nc1ccc(C(=O)N2CCN(C(=O)c3ccco3)CC2)cc1 yielded an inhibition of 0.95%.
For O=C(COC(=O)c1cc(S(=O)(=O)N2CCCCC2)ccc1Cl)NCc1ccco1, the inhibition was 7.75%.
For O=C(CN1C(=O)c2cccc3cccc(c23)C1=O)N1CCCCC1, the inhibition was 89.8% (active).
For COc1ccc(/C=N/NC(=O)Nc2ccc3nsnc3c2)c(OC)c1, the inhibition was -1.6%.
In the case of O=C(CSc1ccc(-c2ccco2)nn1)NCc1ccc2c(c1)OCO2, the inhibition is reported as 14%.
Cc1ccc(Nc2c(F)c(F)c(F)c(F)c2C(=O)O)c(C)c1 showed an inhibition of -6.66%.
Work on O=C(Nc1c2c(nc3ccccc13)CCCC2)c1ccccc1Br yielded an inhibition of 6.31%.
For COc1cccc(C2c3[nH]c4ccccc4c3CCN2Cc2cccc(C)n2)c1 (centres undefined), the inhibition was 82.2% (active).
Cc1ccc2c(Cl)c(C(=O)Nc3nn[nH]n3)sc2c1 showed an inhibition of 12.8%.
Molecule Cc1cc(C)cc(NC(=O)Cn2cnc3c(nnn3Cc3ccc(F)cc3)c2=O)c1 has an inhibition of -2.51%.
With COc1ccc(S(=O)(=O)N2CCCCC2)cc1Br the inhibition was -0.43%.
Work on COC(=O)C1NN=C(C(=O)c2ccc(Br)cc2)C1c1cccc(Br)c1 (centres undefined) yielded an inhibition of 24.8%.
COc1ccccc1NC(=S)NC(=O)C(C)C gave an inhibition of -0.07%.
O=C(COC(=O)CNC(=O)c1ccco1)Nc1ccc(F)cc1 showed an inhibition of -2.3%.
Work on CC(C)OCC(O)CN1CCN(C(c2ccccc2)c2ccccc2)CC1 (centres undefined) yielded an inhibition of 0.57%.
CC(=O)Nc1ccc(OCC(=O)NCc2ccc(C)cc2)cc1 showed an inhibition of -6.13%.
In the case of Cc1ccc(Oc2cnn(-c3ccccc3)c(=O)c2Br)cc1, the inhibition is reported as 46.6%.
CCOc1ccc(-c2n[nH]c(C)c2-c2ccccn2)c(O)c1 gave an inhibition of 5.25%.
CCN(c1ccccc1)S(=O)(=O)c1ccc2[nH]c(=O)[nH]c2c1 showed an inhibition of -5.33%.
Cn1cc(CN2CCC(C(O)CCc3ccccc3)CC2)c(-c2ccccc2F)n1 (centres undefined) showed an inhibition of -2.53%.
CC(C)(C)NC(=O)C(=O)NN=C1CCCCCCC1 gave an inhibition of 9.68%.
Work on CCOC(=O)Cc1cc(=O)[nH]c(=O)[nH]1 yielded an inhibition of -1.79%.
For O=C(Cc1c(F)cccc1Cl)Nc1ncc([N+](=O)[O-])s1, the inhibition was 15.8%.
CC1=C(C)CC(C(=O)NC(C)CCc2ccccc2)C(C(=O)O)C1 (centres undefined) gave an inhibition of 17.2%.
With COc1ccc(C2CC(c3cccs3)Nc3nnnn32)cc1 (centres undefined) the inhibition was -4.3%.
For Cc1ccccc1Nc1nc(N)nc(CSc2ccccc2)n1, the inhibition was 58.8% (active).
With CCNC(=S)NNC(=O)c1ccc2ncccc2c1 the inhibition was -8.24%.
Molecule O=C(O)CCCc1ccccc1 has an inhibition of -5.59%.
With CC1CC(C)CN(C(=O)CSc2ccsc2[N+](=O)[O-])C1 (centres undefined) the inhibition was 8.96%.
Work on O=C(C1CCN(C2CCN(Cc3ccc4cc(F)ccc4n3)CC2)CC1)N1CCCC1 yielded an inhibition of 48.3%.
In the case of Cc1cc(C)c2cc(CN(Cc3cccs3)Cc3nnnn3CC3CCCO3)c(=O)[nH]c2c1 (centres undefined), the inhibition is reported as 48.9%.
With CC(C)(C)c1ccc(C(=O)CSc2ncn[nH]2)cc1 the inhibition was -1.37%.
Molecule CCCCC(=O)Nc1nc(C)c(-c2csc(Nc3ccc(Cl)cc3)n2)s1 has an inhibition of 27%.
With COC(=O)c1c(NC(=O)CCCC(=O)O)sc2c1CCCCC2 the inhibition was -4.64%.
Work on CCC(c1nnnn1C1CCCC1)N(Cc1cccs1)Cc1cc2cccc(C)c2[nH]c1=O (centres undefined) yielded an inhibition of 30.1%.
Molecule CCOC(=O)C1(Cc2ccc(Cl)cc2)CCN(C(=O)C2=NNC(=O)CC2)CC1 has an inhibition of 0.36%.

Reference: PubChem BioAssay AID1063 (University of Pittsburgh Molecular Library Screening Center, 2008)
